Assay results taken from PubChem BioAssay (NCI).
This is part of a sample that, as a whole, favours compounds with a hit. Of some 83,000 tested, about 20% had one in any assay.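 Compound tested at a single concentration for 48 hours in 96-well plates; a percent growth value below 10 was scored as active.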 Values without a mark were called inactive. Calls of active or inactive are those of the source.

Key:
Assay in all cases: NCI-60 one-dose screen, 48 h (100 = growth as untreated, 0 = no growth, -100 = all killed)
A549/ATCC NSCLC = settings: 10 µM unless noted
DU-145 prostate = settings: 10 µM unless noted
K-562 leukemia = settings: 10 µM unless noted
RXF 393 renal = settings: 10 µM unless noted
UACC-257 melanoma = settings: 10 µM unless noted
HT29 colon = settings: 10 µM unless noted
SNB-75 CNS = settings: 10 µM unless noted
PC-3 prostate = settings: 10 µM unless noted
SK-MEL-5 melanoma = settings: 10 µM unless noted
UACC-62 melanoma = settings: 10 µM unless noted
SK-MEL-2 melanoma = settings: 10 µM unless noted
ACHN renal = settings: 10 µM unless noted
A498 renal = settings: 10 µM unless noted
HL-60(TB) leukemia = settings: 10 µM unless noted
MOLT-4 leukemia = settings: 10 µM
OVCAR-8 ovarian = settings: 10 µM unless noted
OVCAR-5 ovarian = settings: 10 µM unless noted
HS 578T breast = settings: 10 µM unless noted
NCI/ADR-RES ovarian = settings: 10 µM unless noted
T-47D breast = settings: 10 µM unless noted

Row | SMILES | growth (A549/ATCC NSCLC) | growth (DU-145 prostate) | growth (K-562 leukemia) | growth (RXF 393 renal) | growth (UACC-257 melanoma) | growth (HT29 colon) | growth (SNB-75 CNS) | growth (PC-3 prostate) | growth (SK-MEL-5 melanoma) | growth (UACC-62 melanoma) | growth (SK-MEL-2 melanoma) | growth (ACHN renal) | growth (A498 renal) | growth (HL-60(TB) leukemia) | growth (MOLT-4 leukemia) | growth (OVCAR-8 ovarian) | growth (OVCAR-5 ovarian) | growth (HS 578T breast) | growth (NCI/ADR-RES ovarian) | growth (T-47D breast)
1 | CNC(=O)Oc1cccc(N(C)C)c1 | 93% | 110% | 102% | 103% | 93.5% | 106% | 97.5% | 97.2% | 99.2% | 100% | 83.4% | 104% | 104% | 103% | 107% | 99.5% | 102% | 108% | 107% | 104%
2 | Cc1cc([N+](=O)[O-])c(Cl)cc1NS(=O)(=O)c1ccccc1 | – | 104% | 71% | 91.9% | – | 82.1% | 64.1% | 81.2% | 43.6% | 37.1% | 55.5% | 83.1% | 67.2% | 57.3% | 74.5% | 78.1% | 83.5% | 72.5% | 78.7% | 59.5%
3 | CNC(C)Cc1ccccc1 (stereo unspecified) (tested in a mixture with another compound) | 92.3% | 108% | 88.9% | 105% | 109% | 107% | 100% | 92.8% | 99.6% | 107% | – | 95.7% | 92.5% | – | 90.6% | 113% | 88.1% | 106% | 104% | 90.5%
4 | CC(C)(O)/C=C/C(=O)[C@](C)(O)[C@H]1[C@H](O)C[C@@]2(C)[C@@H]3CC=C4[C@@H](C=C(O)C(=O)C4(C)C)[C@]3(C)C(=O)C[C@]12C | 0.767% (active) | -40.2% (active) | -32.4% (active) | 0.503% (active) | 0.414% (active) | -31.1% (active) | -86.6% (active) | -58.8% (active) | -78.4% (active) | -29.9% (active) | -43.6% (active) | -29.9% (active) | -79.8% (active) | -38.9% (active) | -15.1% (active) | – | -3.44% (active) | -17.4% (active) | 12.2% | -15.3% (active)
5 | CCC(CO)NC1CCCCC1 (stereo unspecified) | 93.8% | 91.1% | 16.6% | 45% | 89.9% | 5.74% (active) | 81.6% | 92.2% | 93.4% | 91.9% | 81.2% | 84.7% | 71.6% | 60.9% | 88% | 78.9% | 92.4% | 91.2% | 80.9% | –
6 | CO[C@@H]1[C@H](OC(=O)NC(=O)CCl)CC[C@]2(CO2)[C@H]1[C@@]1(C)O[C@@H]1CC=C(C)C | 59.1% | 59.8% | 47.2% | 68.2% | 44.3% | 58.1% | 41.7% | 20.2% | 55.4% | 63.5% | 82.3% | 60.7% | 103% | 49.1% | 63% | – | 72.3% | 61.2% | 75.9% | 64.6%
7 | [O]=[Sn]([CH]1CCCCC1)[CH]1CCCCC1 | -83.3% (active) | -98% (active) | -8.85% (active) | -99% (active) | -88.3% (active) | -52.8% (active) | -99.9% (active) | -91.2% (active) | -98.5% (active) | -93.3% (active) | -63.2% (active) | -99.3% (active) | -98% (active) | 7.49% (active) | 6.59% (active) | -66.2% (active) | -97.1% (active) | -19.5% (active) | -83.2% (active) | -86.7% (active)
8 | ClCCN(CCCl)c1ccc(C=NCCc2c[nH]c3ccccc23)cc1 | 88.6% | 56.2% | 82.4% | 56.1% | 99.9% | 85.1% | 82.5% | 57% | 75.8% | 56.9% | 125% | 44.5% | 1.98% (active) | 91% | 63.1% | 74.8% | 94.5% | 89.8% | 76.2% | 80.6%
9 | CC1(C)N=C(N)N=C(N)N1c1ccc(CCC(=O)Nc2cccc(S(=O)(=O)F)c2)cc1 | 44.6% | 72.1% | 26.2% | 64.7% | 73.3% | 66.2% | 59.5% | 24.5% | 32.9% | 45.3% | 102% | 99.3% | – | 47.6% | 82.7% | 85.8% | 91.2% | 121% | – | 98.4%
